# Results as given in PMC7862700, “An all-to-all approach to the identification of sequence-specific readers for epigenetic DNA modifications on cytosine”.
# Experiments:
# Assay in all cases: DAPPL (digital affinity profiling via proximity ligation, sequencing); 10 mM Tris-HCl pH 7.5, 50 mM NaCl, 1 mM DTT, 4% glycerol, room temperature, 30 min; GST-TFs on glutathione beads, 16-mer random dsDNA library, 0.1% formaldehyde crosslink after washing; high values mean tight binding
# Conditions in all cases: protein: recombinant; tags: N-terminal GST; dsDNA, one strand shown
# FLI1 = target: T1, FLI1 (Homo sapiens, UniProt Q01543 1-452)
# T1 sequence: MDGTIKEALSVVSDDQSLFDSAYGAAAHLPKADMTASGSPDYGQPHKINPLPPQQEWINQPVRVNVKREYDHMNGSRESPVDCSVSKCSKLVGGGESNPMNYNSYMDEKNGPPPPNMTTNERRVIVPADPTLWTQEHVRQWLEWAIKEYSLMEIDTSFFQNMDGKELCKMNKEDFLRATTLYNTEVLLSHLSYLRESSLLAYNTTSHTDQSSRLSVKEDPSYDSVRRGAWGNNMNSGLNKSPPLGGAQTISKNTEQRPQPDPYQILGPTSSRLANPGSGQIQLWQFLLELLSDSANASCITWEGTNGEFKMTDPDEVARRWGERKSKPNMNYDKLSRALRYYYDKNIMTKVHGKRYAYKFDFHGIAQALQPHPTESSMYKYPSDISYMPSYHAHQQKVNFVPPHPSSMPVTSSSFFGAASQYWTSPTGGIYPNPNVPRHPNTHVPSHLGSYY
# How it was run: (§1)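 Human transcription factors carrying a GST fusion were produced in yeast, bound to glutathione beads, tagged with DNA barcodes and pooled together with a tag-only sample. Each pool was held with 200 nmole of a random double-stranded 16-mer DNA library in Tris/NaCl/DTT/glycerol buffer for 30 min at room temperature, then washed, crosslinked in 0.1% formaldehyde, proximity-ligated with BsaI/T4 ligase (1 h, 37 °C), PCR-amplified and sequenced on an Illumina NextSeq500. Binding signal is the read frequency of each hexamer for a given factor divided by its frequency in the tag-only sample.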
# ELK1 = target: T2, ELK1 (Homo sapiens, UniProt P19419 1-428)
# T2 sequence: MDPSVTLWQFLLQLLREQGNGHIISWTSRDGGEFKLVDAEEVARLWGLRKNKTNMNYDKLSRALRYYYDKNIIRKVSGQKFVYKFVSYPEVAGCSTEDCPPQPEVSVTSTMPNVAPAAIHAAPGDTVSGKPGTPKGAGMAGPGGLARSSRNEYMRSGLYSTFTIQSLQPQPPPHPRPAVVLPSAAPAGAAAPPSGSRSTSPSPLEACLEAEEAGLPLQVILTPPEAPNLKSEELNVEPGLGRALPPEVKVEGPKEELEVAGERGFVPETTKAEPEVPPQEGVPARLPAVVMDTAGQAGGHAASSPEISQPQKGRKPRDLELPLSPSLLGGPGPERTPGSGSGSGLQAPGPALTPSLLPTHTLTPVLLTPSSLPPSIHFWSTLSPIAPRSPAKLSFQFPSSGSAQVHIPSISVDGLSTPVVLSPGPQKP
# How it was run: as §1
# GABPA = target: T3, GABPA (Homo sapiens, UniProt Q06546 1-454)
# T3 sequence: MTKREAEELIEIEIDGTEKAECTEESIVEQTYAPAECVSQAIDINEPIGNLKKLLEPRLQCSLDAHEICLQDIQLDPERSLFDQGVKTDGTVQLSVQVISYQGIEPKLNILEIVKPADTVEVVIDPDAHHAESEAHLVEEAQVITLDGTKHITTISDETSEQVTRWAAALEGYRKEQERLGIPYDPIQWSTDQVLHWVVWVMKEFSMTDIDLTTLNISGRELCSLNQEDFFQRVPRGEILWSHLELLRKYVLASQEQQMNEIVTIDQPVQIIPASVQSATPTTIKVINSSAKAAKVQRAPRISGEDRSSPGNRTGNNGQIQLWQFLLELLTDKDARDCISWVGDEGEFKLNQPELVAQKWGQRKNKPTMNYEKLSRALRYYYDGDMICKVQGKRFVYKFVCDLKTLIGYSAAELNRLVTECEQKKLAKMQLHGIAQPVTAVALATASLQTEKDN
# How it was run: as §1
# ERG = target: T4, ERG (Homo sapiens, UniProt P11308 1-479)
# T4 sequence: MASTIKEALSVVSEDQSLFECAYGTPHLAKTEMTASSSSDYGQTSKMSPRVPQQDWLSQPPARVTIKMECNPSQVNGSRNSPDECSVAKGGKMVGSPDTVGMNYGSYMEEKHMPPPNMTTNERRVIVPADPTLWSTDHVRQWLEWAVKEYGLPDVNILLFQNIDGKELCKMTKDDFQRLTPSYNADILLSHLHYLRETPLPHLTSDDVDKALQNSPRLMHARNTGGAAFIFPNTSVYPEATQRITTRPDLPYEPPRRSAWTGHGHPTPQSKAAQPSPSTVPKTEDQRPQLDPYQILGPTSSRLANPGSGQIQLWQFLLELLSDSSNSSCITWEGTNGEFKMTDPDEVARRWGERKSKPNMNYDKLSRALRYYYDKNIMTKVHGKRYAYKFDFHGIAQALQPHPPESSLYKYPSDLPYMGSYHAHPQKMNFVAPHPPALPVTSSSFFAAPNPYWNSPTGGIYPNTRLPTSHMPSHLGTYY
# How it was run: as §1
# ELF1 = ELF1 (Homo sapiens, UniProt P32519 1-619)
# How it was run: as §1
# EHF = target: T5, EHF (Homo sapiens, UniProt Q9NZC4 1-300)
# T5 sequence: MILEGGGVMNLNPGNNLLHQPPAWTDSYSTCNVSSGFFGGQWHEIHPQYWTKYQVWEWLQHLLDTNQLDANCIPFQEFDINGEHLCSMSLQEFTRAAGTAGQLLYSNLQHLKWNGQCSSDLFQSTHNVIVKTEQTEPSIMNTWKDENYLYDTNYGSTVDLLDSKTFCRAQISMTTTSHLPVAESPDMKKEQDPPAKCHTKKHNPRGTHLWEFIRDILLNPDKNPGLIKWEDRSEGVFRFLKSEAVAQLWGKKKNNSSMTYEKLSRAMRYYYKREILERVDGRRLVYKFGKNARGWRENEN
# How it was run: as §1
# SPI1 = SPI1 (Homo sapiens, UniProt P17947 1-270)
# How it was run: as §1
# SPIB = SPIB (Homo sapiens, UniProt Q01892 1-262)
# How it was run: as §1
# ELK3 = target: T6, ELK3 (Homo sapiens, UniProt P41970 1-407)
# T6 sequence: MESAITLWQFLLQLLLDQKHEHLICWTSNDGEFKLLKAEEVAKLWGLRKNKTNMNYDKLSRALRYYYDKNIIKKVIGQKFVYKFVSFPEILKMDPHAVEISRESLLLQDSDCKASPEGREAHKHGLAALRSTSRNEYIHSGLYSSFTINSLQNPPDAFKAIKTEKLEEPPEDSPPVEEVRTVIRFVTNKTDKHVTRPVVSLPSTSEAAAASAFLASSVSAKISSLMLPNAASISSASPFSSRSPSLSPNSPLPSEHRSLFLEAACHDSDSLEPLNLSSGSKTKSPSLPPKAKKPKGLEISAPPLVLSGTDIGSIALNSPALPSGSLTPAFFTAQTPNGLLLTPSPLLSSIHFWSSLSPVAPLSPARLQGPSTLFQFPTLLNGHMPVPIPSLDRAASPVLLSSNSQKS
# How it was run: as §1
# FEV = target: T7, FEV (Homo sapiens, UniProt Q99581 1-238)
# T7 sequence: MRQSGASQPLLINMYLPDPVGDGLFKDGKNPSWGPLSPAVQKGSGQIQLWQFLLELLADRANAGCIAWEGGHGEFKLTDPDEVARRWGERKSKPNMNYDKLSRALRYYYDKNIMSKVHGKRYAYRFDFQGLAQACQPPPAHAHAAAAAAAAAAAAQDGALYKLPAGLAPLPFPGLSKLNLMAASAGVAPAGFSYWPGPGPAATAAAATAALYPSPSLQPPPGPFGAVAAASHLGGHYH
# How it was run: as §1
# Sequence of SPIB (Q01892 whole entry): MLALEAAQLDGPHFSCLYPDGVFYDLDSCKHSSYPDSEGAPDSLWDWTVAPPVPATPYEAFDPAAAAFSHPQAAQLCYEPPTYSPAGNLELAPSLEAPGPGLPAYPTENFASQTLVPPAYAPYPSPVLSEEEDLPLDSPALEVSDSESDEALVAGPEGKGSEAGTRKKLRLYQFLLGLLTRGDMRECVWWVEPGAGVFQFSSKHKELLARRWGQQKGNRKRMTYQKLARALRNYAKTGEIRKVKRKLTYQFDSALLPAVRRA
# Sequence of ELF1 (P32519 whole entry): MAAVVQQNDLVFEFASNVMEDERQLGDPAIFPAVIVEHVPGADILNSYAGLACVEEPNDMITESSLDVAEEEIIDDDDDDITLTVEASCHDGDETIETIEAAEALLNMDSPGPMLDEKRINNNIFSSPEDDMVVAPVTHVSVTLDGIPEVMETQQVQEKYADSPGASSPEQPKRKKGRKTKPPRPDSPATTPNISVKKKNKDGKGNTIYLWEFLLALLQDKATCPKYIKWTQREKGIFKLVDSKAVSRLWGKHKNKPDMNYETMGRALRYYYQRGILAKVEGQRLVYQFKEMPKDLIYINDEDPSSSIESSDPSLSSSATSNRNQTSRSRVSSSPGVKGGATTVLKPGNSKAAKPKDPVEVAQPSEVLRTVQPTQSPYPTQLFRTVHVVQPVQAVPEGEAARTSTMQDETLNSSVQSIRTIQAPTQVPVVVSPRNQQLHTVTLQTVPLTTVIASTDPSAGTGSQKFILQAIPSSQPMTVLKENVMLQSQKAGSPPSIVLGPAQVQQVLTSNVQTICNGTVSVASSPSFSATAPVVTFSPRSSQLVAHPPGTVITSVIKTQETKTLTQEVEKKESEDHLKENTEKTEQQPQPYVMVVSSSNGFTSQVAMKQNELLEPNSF
sequence,measurement,setting,value
CGATGT,binding signal,FLI1,"1.1 fold enrichment (6-mer frequency, TF over GST control)"
same,binding signal,ELK1,"1.07 fold enrichment (6-mer frequency, TF over GST control)"
same,binding signal,GABPA,"1.08 fold enrichment (6-mer frequency, TF over GST control)"
same,binding signal,ERG,"1.08 fold enrichment (6-mer frequency, TF over GST control)"
same,binding signal,ELF1,"1.03 fold enrichment (6-mer frequency, TF over GST control)"
same,binding signal,EHF,"1.11 fold enrichment (6-mer frequency, TF over GST control)"
same,binding signal,SPI1,"1.15 fold enrichment (6-mer frequency, TF over GST control)"
same,binding signal,SPIB,"1.08 fold enrichment (6-mer frequency, TF over GST control)"
same,binding signal,ELK3,"1.04 fold enrichment (6-mer frequency, TF over GST control)"
same,binding signal,FEV,"1.06 fold enrichment (6-mer frequency, TF over GST control)"
